The values that follow come from PubChem BioAssay.

Values joined by “and” are separate entries in the source; they are usually repeats but may differ in a detail not shown here. Identical values can stand only once. Inconclusive results are not listed. Active and inactive are the calls of the source. Unless noted, the rule behind the calls is not given here.

A short description of assay [1]: compounds altering circadian rhythm period length – cell-based, LOPAC library, luminescence reporter (AID 2774).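 Note: values are relative to mean of DMSO wells on each plate.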 To be noted: circadian reporter cells, at 7 µM, actives lie on both sides.
Assay [2] relates to Hepatitis C virus NS3 helicase. As to the kind of experiment: blockers of NS3h binding to ssDNA – biochemical, fluorescence polarization, LOPAC1280 library, primary screen (AID 687035; in the data active = inhibition above about 37%). To be noted: Purified HCV NS3 helicase, Cy5-dT15 ssDNA binding fluorescence polarization; stronger effect = higher value; concentration not given here.
A short description of assay [3]: compounds altering Cy5-DNA-NS3h complex signal – biochemical, LOPAC1280, artefact control for HCV NS3 helicase inhibitor project (AID 687037). To be noted: Cy5-DNA-NS3h complex fluorescence interference counterscreen.
The test system of assay [4] is Aerobactin synthetase IucA (Klebsiella pneumoniae, hypervirulent). Kind of assay: biochemical IucA inhibition screen of LOPAC library by absorbance (AID 1346212).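 Note: 100% = no compound wells and 0% = no enzyme wells.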 To be noted: IucA enzyme assay, absorbance (OD) readout; stronger effect = lower value;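 tested at 8 µM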.
Assay [5] can be described thus: viability loss with induced miR-34 in A549 – imaging, A549 dox-inducible miR-34, nuclei and caspase counts, primary screen (AID 1347080;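 active = compounds whose cell count with miR-34 switched on is under 0.7 times the count with it off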). To be noted: A549 miR-34 inducible, Hoechst nuclei count, 48 h.
The nature of assay [6]: blockers of cellular phospholipid synthesis – cell-based, LOPAC library, screen 4, primary screen (AID 1347384). The following applies: animal cells, phospholipid biosynthesis inhibition screen; at 10 µM.
Assay [7] can be described thus: galactose survival enhancers in mitochondrial complex I cybrids – cell-based, galactose medium, ATP luminescence, primary screen (AID 1645843;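 active = z-score of at least 1.8 in each of two replicates, scored against plate mean and spread of sample wells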;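 note: positive z means more ATP and so rescue of galactose-driven cybrid death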). To be noted: complex I mutant cybrid cells, 72 h, stronger effect = higher value.
Assay [8] can be described thus: compounds altering viability of human ES cells (AID 493140).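 Note: cells exposed to compounds for four days before counting.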 To be noted: human embryonic stem cell survival screen; stronger effect = higher value.
Assay [9] is described as follows: P. berghei load reduction in hepatocytes – cell-based, HepG2, luciferase luminescence, HepG2 viability, primary screen (AID 624349; in the data active = parasite load remaining mostly below about 12%, no sharp cut-off; inactive = mostly above about 10%;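 note: 100% = mean of DMSO negative control wells on the same plate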). To be noted: P. berghei liver stage in HepG2, luciferase luminescence, concentration not given here; parasite load remaining: stronger effect = lower value; viability: measured here: HepG2 viability without parasites.
Assay [10] is described as follows: viability loss in pontine glioma line – cell-based, SU-DIPG-XIII, MIPE4.0, CellTiter-Glo, qHTS, dose response (AID 1347061; cut-off not given, nearly all actives have AC50 up to about 37 µM;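 note: cells exposed to compound for 48 hours before readout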). To be noted: CellTiter-Glo ATP luminescence.
The nature of assay [11]: viability loss in pontine glioma line – cell-based, JHH-DIPG-1, MIPE4.0, CellTiter-Glo, qHTS, dose response (AID 1347062; cut-off not given, nearly all actives have AC50 up to about 27 µM;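 note: cells exposed to compound for two days before readout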). The following applies: JHH-DIPG-1 viability, CellTiter-Glo ATP luminescence.
The nature of assay [12]: viability loss in pontine glioma line – cell-based, SU-DIPG-IV, MIPE4.0, CellTiter-Glo, qHTS, dose response (AID 1347063; cut-off not given, nearly all actives have AC50 up to about 30 µM;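 note: compound exposure lasted 48 hours before the viability readout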). To be noted: CellTiter-Glo ATP luminescence.
Assay [13] in a line: viability loss in pontine glioma line – cell-based, SU-DIPG-XIII, MIPE5.0, CellTiter-Glo, qHTS, dose response (AID 1347064; cut-off not given, nearly all actives have AC50 up to about 23 µM;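 note: cells exposed to compound for 48 hours before the viability read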). The following applies: CellTiter-Glo ATP luminescence.
The nature of assay [14]: growth inhibition of DIPG cells – cell-based, MIPE4.0 library, CellTiter-Glo luminescence, qHTS (AID 1347066; cut-off not given, nearly all actives have AC50 up to about 30 µM;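 note: cells exposed to compound for 48 hours before readout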). The following applies: SU-DIPG-VI viability, CellTiter-Glo ATP luminescence.
Assay [15] is described as follows: JHH-DIPG-1 glioma cell viability, MIPE5.0 library, CellTiter-Glo luminescence, qHTS (AID 1347067; cut-off not given, nearly all actives have AC50 up to about 26 µM;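 note: cells exposed to compound for 48 hours before readout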). The following applies: JHH-DIPG-1 glioma viability, CellTiter-Glo ATP luminescence.
The nature of assay [16]: chitosan synthesis blockers in C. neoformans – flow cytometry, Cibacron Brilliant Red staining (AID 1347148).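 Note: compound exposure lasted three days at 37 degrees C.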 The following applies: Cryptococcus neoformans chitosan, stronger effect = lower value; at 10 µM unless noted.
Setting [17] is: measured here: relative caspase fold change +Dox/-Dox.
The mark [18] stands for this setting: measured here: total cells with miR-34 induction, stronger effect = lower value.
[19] abbreviates: measured here: total cells without miR-34 induction.

On to `CCCN1CCc2cc(O)cc3c2[C@H]1Cc1ccc(O)c(O)c1-3`, for which the period change in assay [1] was 0.415 h (inactive). Also, the inhibition in assay [2] is 1% (inactive). In [3], the fluorescence ratio (interference) was 1 (inactive). In addition, the remaining activity in assay [4] is 99.8% (inactive). Also, the fold change is 0.922 (inactive) in assay [5] (stronger effect = lower value) and 1.32 in assay [5] (setting [17]). For the same compound, the cell count in [5] (setting [18]) is 9400; in [5] (setting [19]) it was 10200. In addition, the result in assay [6] was inactive. For the same compound, the z-score in assay [7] was -0.965 (inactive).

As to `C[N+](C)(C)CCOC(=O)CBr`, in [1], the period change was 0.015 h (inactive). For the same compound, the inhibition in assay [2] is -2% (inactive). Besides, the fluorescence ratio (interference) in [3] was 1 (inactive). Further, in assay [4], the remaining activity was 126% (inactive). In addition, the results for the fold change in assay [5] (stronger effect = lower value) and in [5] (setting [17]) were 1.01 (inactive) and 2.27, respectively. For the same compound, the cell count in [5] (setting [18]) and in assay [5] (setting [19]) was 10100 in each case. Moreover, the compound was classed as inactive in assay [6]. In assay [7], the z-score was 0.69 (inactive).

Regarding `C[N+]1(C)C2CCC1CC(OC(=O)c1c[nH]c3ccccc13)C2` (stereo not given), the period change in [1] was -0.255 h (inactive). The inhibition in assay [2] is 0% (inactive). Further, the fluorescence ratio (interference) in [3] is 1 (inactive). Further, the remaining activity in assay [4] is 94.3% (inactive). Moreover, the fold change in assay [5] (stronger effect = lower value) was 0.939 (inactive); in assay [5] (setting [17]), 1.36. In addition, the cell count in assay [5] (setting [18]) was 9240; in assay [5] (setting [19]), 9840. In assay [6], the outcome was inactive. Besides, in [7], the z-score was 0.4 (inactive).

Take `NCC(O)c1cc(O)c(O)cc1F` (stereo not given): in [1], the period change is -0.105 h (inactive). In addition, the inhibition in [2] was 1% (inactive). In addition, the fluorescence ratio (interference) in assay [3] is 0.9 (inactive). The remaining activity in [4] was 110% (inactive). Also, the values for the fold change in [5] (stronger effect = lower value) and in [5] (setting [17]) were 1.02 (inactive) and 1.46, respectively. The cell count in assay [5] (setting [18]) came out at 10300; in [5] (setting [19]), 10200. Also, the result in assay [6] was inactive. Besides, the z-score in [7] is -1.47 (inactive).

In the case of `NC(=O)c1cc(N2CC2)c([N+](=O)[O-])cc1[N+](=O)[O-]`, the period change in assay [1] is -0.165 h (inactive). The inhibition in assay [2] was -2% (inactive). Moreover, the fluorescence ratio (interference) in assay [3] was 1 (inactive). Moreover, the remaining activity in [4] is 112% (inactive). For the same compound, the fold change was 1.03 (inactive) in assay [5] (stronger effect = lower value) and 1.9 in [5] (setting [17]). Also, the cell count turned out to be 4350 in assay [5] (setting [18]) and 4220 in [5] (setting [19]). For the same compound, the compound was classed as inactive in assay [6]. The z-score in [7] is 0.09 (inactive).

As for `CN1CC[C@@]2(C)c3cc(O)ccc3N(C)C12` (stereo not given in full), in [1], the period change is -0.055 h (inactive). Moreover, the survival in assay [8] was 4.58 (inactive). For the same compound, the inhibition in [2] is 1% (inactive). Further, the fluorescence ratio (interference) in assay [3] was 1 (inactive). For the same compound, the remaining activity in assay [4] is 92.9% (inactive). In addition, the fold change in assay [5] (stronger effect = lower value) is 1.09 (inactive); in assay [5] (setting [17]), 1.19. Moreover, the cell count in assay [5] (setting [18]) was found to be 8970; in [5] (setting [19]), 8270. Besides, in assay [6], the outcome was inactive. Moreover, in assay [7], the z-score is -1.04 (inactive).

On to `O=C1C=CC(=O)C=C1`, for which, in assay [1], the period change was -0.065 h (inactive). The inhibition in assay [2] was 0% (inactive). Also, the fluorescence ratio (interference) in assay [3] was 1 (inactive). Besides, the remaining activity in assay [4] is 109% (inactive). Moreover, the fold change was 1.02 (inactive) in assay [5] (stronger effect = lower value) and 1.65 in assay [5] (setting [17]). Further, the cell count in assay [5] (setting [18]) amounted to 9760; in [5] (setting [19]) it was 9540. Besides, the compound was called inactive in assay [6]. Also, the z-score in assay [7] is 0.205 (inactive).

In the case of `COc1ccc2c(c[n+](C)c3c4cc5c(cc4ccc23)OCO5)c1OC`, the period change in [1] is 0.045 h (inactive). The parasite load remaining in assay [9] was 41.8% (inactive). Moreover, the viability in assay [9] came out at 157%. Also, in assay [2], the inhibition is -3% (inactive). Further, in assay [3], the fluorescence ratio (interference) is 0.9 (inactive). Besides, the remaining activity in assay [4] was 110% (inactive). Further, the AC50 is 26.4 µM (active) in [10]; 4.18 µM (active) in assay [11]; 5.26 µM (active) in assay [12]; 4.17 µM (active) in [13]; 8.33 µM (active) in [14]; 5.9 µM (active) in [15]. In addition, the fold change is 1.19 (inactive) and 0.771 (inactive) in assay [5] (stronger effect = lower value); 0.571 and 1.14 in assay [5] (setting [17]). For the same compound, the cell count was 525 and 1050 in [5] (setting [18]); 442 and 1360 in assay [5] (setting [19]). In assay [16], the fold fluorescence is 7.04 [at 143.5 µM] (inactive). In assay [6], the outcome was inactive. The z-score in assay [7] was -1.52 (inactive).
